Holding throughout (assay): peptide microarray binding signal (635 nm), min-max normalized on array (fraction of array maximum); higher = stronger binding
Details in all cases: peptide region: H3 1-13

The target of experiment [1] is T1, HaloTag-ATRX ADD domain (163-292).
T1 chain: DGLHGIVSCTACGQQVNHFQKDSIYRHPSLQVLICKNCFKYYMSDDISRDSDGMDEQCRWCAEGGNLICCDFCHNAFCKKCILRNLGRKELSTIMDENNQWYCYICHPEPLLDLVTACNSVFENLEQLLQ
How it is done:
(§1)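 Histone 13-mer peptides were synthesized as cellulose conjugates with a C-terminal 20-atom PEG linker and printed in triplicate on nitrocellulose. The sequence given is the unmodified backbone; PTMs (Kme1/2/3, Kac, Sph/Tph, Rme/Rme2a/Rme2s, Rcit) are listed in the label and the 'peptide modifications' condition. Slides were probed at 4 °C for 1 h with biotin-labelled (HQ)5-HaloTag reader fusions (ATRX-ADD, ING2-PHD) then streptavidin-Alexa647, or with rabbit histone antibodies then anti-rabbit Alexa647. The mean 635 nm signal of the triplicate spots was scaled 0-1 between the lowest and highest values on each array.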

The target in experiment [2] is HaloTag-ING2 PHD (mouse Ing2 200-280). How it is done:
as §1

For experiment [3], the target named is anti-H3K4me3 antibody ab8580. How it is done:
as §1

Experiment [4] addresses anti-H3K9me3 antibody ab8898. How it is done:
as §1

Setting [5] is: peptide modifications: H3R2me1 H3K4ac, binder concentration: 1:2,000 dilution.
Setting [6] is: peptide modifications: H3R2me1 H3K4ac, binder concentration: 1:10,000 dilution.
Where [7] appears, read: peptide modifications: H3R2me1 H3K9ac, binder concentration: 1:2,000 dilution.
Where [8] appears, read: peptide modifications: H3R2me1 H3K9ac, binder concentration: 1:10,000 dilution.
The mark [9] stands for this setting: peptide modifications: H3R2cit, binder concentration: 1:2,000 dilution.
Setting [10] is: peptide modifications: H3R2cit, binder concentration: 1:10,000 dilution.
The mark [11] stands for this setting: peptide modifications: H3R2me1 H3K4me1, binder concentration: 1:2,000 dilution.
The mark [12] stands for this setting: peptide modifications: H3R2me1 H3K4me1, binder concentration: 1:10,000 dilution.
The mark [13] stands for this setting: peptide modifications: H3R2me1 H3K9me2, binder concentration: 1:2,000 dilution.
Setting [14] is: peptide modifications: H3R2me1 H3K9me2, binder concentration: 1:10,000 dilution.
Where [15] appears, read: peptide modifications: H3R2me2a H3K9ac, binder concentration: 1:2,000 dilution.
Where [16] appears, read: peptide modifications: H3R2me2a H3K9ac, binder concentration: 1:10,000 dilution.
[17] abbreviates: peptide modifications: H3R2me1 H3K9me1, binder concentration: 1:2,000 dilution.
[18] abbreviates: peptide modifications: H3R2me1 H3K9me1, binder concentration: 1:10,000 dilution.
Where [19] appears, read: peptide modifications: H3R2cit H3T3ph, binder concentration: 1:2,000 dilution.
Where [20] appears, read: peptide modifications: H3R2cit H3T3ph, binder concentration: 1:10,000 dilution.
Setting [21] is: peptide modifications: H3R2me1 H3K4me3, binder concentration: 1:2,000 dilution.
Setting [22] is: peptide modifications: H3R2me1 H3K4me3, binder concentration: 1:10,000 dilution.
Where [23] appears, read: peptide modifications: H3R2cit H3K9me3, binder concentration: 1:2,000 dilution.
Where [24] appears, read: peptide modifications: H3R2cit H3K9me3, binder concentration: 1:10,000 dilution.

The values below come from the supplement of paper PMC4022240.

± gives the standard deviation.

ARTKQTARKSTGG [H3 1-13 A Rme T Kac Q T A R K S T G G]: the “peptide microarray binding signal” value is 0.00636 ± 0.00044 in experiment [1] (peptide modifications: H3R2me1 H3K4ac, binder concentration: 50 nM); 0.00867 ± 0.00048 in experiment [1] (peptide modifications: H3R2me1 H3K4ac, binder concentration: 500 nM); 0.0133 ± 0.0026 in experiment [2] (peptide modifications: H3R2me1 H3K4ac, binder concentration: 10 nM); 0.0738 ± 0.0056 in experiment [2] (peptide modifications: H3R2me1 H3K4ac, binder concentration: 100 nM); 0.00115 ± 0.0001 in experiment [3] (setting [5]); 0.001541 ± 1.5e-05 in experiment [3] (setting [6]). The “peptide microarray binding signal” value in experiment [4] (setting [5]) is 0.00402 ± 0.0014; in experiment [4] (setting [6]), 0.0011 ± 2.2e-05.
Consider ARTKQTARKSTGG [H3 1-13 A Rme T K Q T A R Kac S T G G], for which the “peptide microarray binding signal” value in experiment [1] (peptide modifications: H3R2me1 H3K9ac, binder concentration: 50 nM) is 0.0167 ± 0.0025; in experiment [1] (peptide modifications: H3R2me1 H3K9ac, binder concentration: 500 nM), 0.121 ± 0.14; in experiment [2] (peptide modifications: H3R2me1 H3K9ac, binder concentration: 10 nM) it was 0.0337 ± 0.00085; in experiment [2] (peptide modifications: H3R2me1 H3K9ac, binder concentration: 100 nM), 0.0529 ± 0.0063; in experiment [3] (setting [7]), 0.0105 ± 0.0012; in experiment [3] (setting [8]), 0.00999 ± 0.00055. Moreover, the entries for the “peptide microarray binding signal” value in experiment [4] (setting [7]) and in experiment [4] (setting [8]) were 0.085 ± 0.13 and 0.0364 ± 0.046, respectively.
In the case of ARTKQTARKSTGG [H3 1-13 A Rcit T K Q T A R K S T G G], the “peptide microarray binding signal” value turned out to be 0.00937 ± 0.00037 in experiment [1] (peptide modifications: H3R2cit, binder concentration: 50 nM); 0.0298 ± 0.0055 in experiment [1] (peptide modifications: H3R2cit, binder concentration: 500 nM); 0.012 ± 0.0023 in experiment [2] (peptide modifications: H3R2cit, binder concentration: 10 nM); 0.0101 ± 0.001 in experiment [2] (peptide modifications: H3R2cit, binder concentration: 100 nM); 0.00315 ± 0.00061 in experiment [3] (setting [9]); 0.00126 ± 0.00016 in experiment [3] (setting [10]). The “peptide microarray binding signal” value in experiment [4] (setting [9]) stood at 0.00101 ± 0.00014; in experiment [4] (setting [10]) it was 0.000577 ± 1.6e-05.
On to ARTKQTARKSTGG [H3 1-13 A Rme T Kme Q T A R K S T G G], for which the “peptide microarray binding signal” value in experiment [1] (peptide modifications: H3R2me1 H3K4me1, binder concentration: 50 nM) is 0.00746 ± 0.00026; in experiment [1] (peptide modifications: H3R2me1 H3K4me1, binder concentration: 500 nM) it was 0.0155 ± 0.00095; in experiment [2] (peptide modifications: H3R2me1 H3K4me1, binder concentration: 10 nM) it was 0.0585 ± 0.006; in experiment [2] (peptide modifications: H3R2me1 H3K4me1, binder concentration: 100 nM), 0.147 ± 0.034; in experiment [3] (setting [11]), 0.0545 ± 0.02; in experiment [3] (setting [12]), 0.023 ± 0.0071. The “peptide microarray binding signal” value in experiment [4] (setting [11]) amounted to 0.00248 ± 0.00029; in experiment [4] (setting [12]) it was 0.00127 ± 1.3e-05.
ARTKQTARKSTGG [H3 1-13 A Rme T K Q T A R Kme2 S T G G]: the “peptide microarray binding signal” value amounted to 0.151 ± 0.01 in experiment [1] (peptide modifications: H3R2me1 H3K9me2, binder concentration: 50 nM); 0.167 ± 0.011 in experiment [1] (peptide modifications: H3R2me1 H3K9me2, binder concentration: 500 nM); 0.047 ± 0.0094 in experiment [2] (peptide modifications: H3R2me1 H3K9me2, binder concentration: 10 nM); 0.0747 ± 0.029 in experiment [2] (peptide modifications: H3R2me1 H3K9me2, binder concentration: 100 nM); 0.00563 ± 0.00089 in experiment [3] (setting [13]); 0.00873 ± 0.0023 in experiment [3] (setting [14]). Further, the “peptide microarray binding signal” value was 0.022 ± 0.012 in experiment [4] (setting [13]) and 0.0186 ± 0.014 in experiment [4] (setting [14]).
For ARTKQTARKSTGG [H3 1-13 A Rme2a T K Q T A R Kac S T G G], the “peptide microarray binding signal” value in experiment [1] (peptide modifications: H3R2me2a H3K9ac, binder concentration: 50 nM) turned out to be 0.132 ± 0.1; in experiment [1] (peptide modifications: H3R2me2a H3K9ac, binder concentration: 500 nM), 0.0324 ± 0.01; in experiment [2] (peptide modifications: H3R2me2a H3K9ac, binder concentration: 10 nM), 0.0189 ± 0.0011; in experiment [2] (peptide modifications: H3R2me2a H3K9ac, binder concentration: 100 nM) it was 0.0301 ± 0.0026; in experiment [3] (setting [15]), 0.00698 ± 0.00018; in experiment [3] (setting [16]), 0.00799 ± 0.0008. Also, the “peptide microarray binding signal” value in experiment [4] (setting [15]) was determined as 0.00634 ± 0.0012; in experiment [4] (setting [16]) it was 0.0094 ± 0.0049.
ARTKQTARKSTGG [H3 1-13 A Rme T K Q T A R Kme1 S T G G]: the “peptide microarray binding signal” value in experiment [1] (peptide modifications: H3R2me1 H3K9me1, binder concentration: 50 nM) was determined as 0.0572 ± 0.0022; in experiment [1] (peptide modifications: H3R2me1 H3K9me1, binder concentration: 500 nM), 0.108 ± 0.011; in experiment [2] (peptide modifications: H3R2me1 H3K9me1, binder concentration: 10 nM) it was 0.0402 ± 0.0095; in experiment [2] (peptide modifications: H3R2me1 H3K9me1, binder concentration: 100 nM), 0.0772 ± 0.0086; in experiment [3] (setting [17]), 0.00991 ± 0.0016; in experiment [3] (setting [18]) it was 0.008959 ± 8.7e-05. The entries for the “peptide microarray binding signal” value in experiment [4] (setting [17]) and in experiment [4] (setting [18]) were 0.00462 ± 0.00079 and 0.0045 ± 0.00015, respectively.
ARTKQTARKSTGG [H3 1-13 A Rcit Tph K Q T A R K S T G G]: the “peptide microarray binding signal” value was determined as 0.00364 ± 0.00018 in experiment [1] (peptide modifications: H3R2cit H3T3ph, binder concentration: 50 nM); 0.0133 ± 0.0009 in experiment [1] (peptide modifications: H3R2cit H3T3ph, binder concentration: 500 nM); 0.00125 ± 3.1e-05 in experiment [2] (peptide modifications: H3R2cit H3T3ph, binder concentration: 10 nM); 0.0167 ± 0.011 in experiment [2] (peptide modifications: H3R2cit H3T3ph, binder concentration: 100 nM); 0.00283 ± 0.00066 in experiment [3] (setting [19]); 0.00126 ± 8.7e-05 in experiment [3] (setting [20]). Further, the “peptide microarray binding signal” value in experiment [4] (setting [19]) was determined as 0.000846 ± 7.1e-05; in experiment [4] (setting [20]), 0.000807 ± 2.9e-05.
Consider ARTKQTARKSTGG [H3 1-13 A Rme T Kme3 Q T A R K S T G G], for which the “peptide microarray binding signal” value in experiment [1] (peptide modifications: H3R2me1 H3K4me3, binder concentration: 50 nM) is 0.00765 ± 0.00016; in experiment [1] (peptide modifications: H3R2me1 H3K4me3, binder concentration: 500 nM), 0.0187 ± 0.00094; in experiment [2] (peptide modifications: H3R2me1 H3K4me3, binder concentration: 10 nM) it was 0.267 ± 0.048; in experiment [2] (peptide modifications: H3R2me1 H3K4me3, binder concentration: 100 nM) it was 0.215 ± 0.13; in experiment [3] (setting [21]), 0.449 ± 0.19; in experiment [3] (setting [22]) it was 0.243 ± 0.053. Moreover, the “peptide microarray binding signal” value was 0.106 ± 0.018 in experiment [4] (setting [21]) and 0.0312 ± 0.0012 in experiment [4] (setting [22]).
For ARTKQTARKSTGG [H3 1-13 A Rcit T K Q T A R Kme3 S T G G], the “peptide microarray binding signal” value in experiment [1] (peptide modifications: H3R2cit H3K9me3, binder concentration: 50 nM) stood at 0.435 ± 0.044; in experiment [1] (peptide modifications: H3R2cit H3K9me3, binder concentration: 500 nM) it was 0.525 ± 0.024; in experiment [2] (peptide modifications: H3R2cit H3K9me3, binder concentration: 10 nM), 0.0492 ± 0.0064; in experiment [2] (peptide modifications: H3R2cit H3K9me3, binder concentration: 100 nM) it was 0.0792 ± 0.014; in experiment [3] (setting [23]) it was 0.137 ± 0.007; in experiment [3] (setting [24]), 0.0635 ± 0.0071. Further, the “peptide microarray binding signal” value in experiment [4] (setting [23]) turned out to be 0.676 ± 0.04; in experiment [4] (setting [24]) it was 0.408 ± 0.044.
